Assay outcomes: PubChem BioAssay, National Center for Advancing Translational Sciences (NCATS)
This is a sample that favours compounds with a hit; in the whole collection about 7.8% have one here.
HCMV antiviral – inhibitors of human cytomegalovirus; HFF cells, HCMV-luciferase reporter, 72 h; stronger effect = lower value; 410,000 compounds, 4.5% hits; activity change, negative = inhibition, % at 57.5 µM; in the data active = activity change below about -60%; inconclusive = no clear call, values can overlap the other calls; inactive = above about -39%
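Luciferase read-out from HCMV-luciferase-infected HFFs (MOI 1 PFU/cell) 72 h post infection at 37C; compounds added after 16 h cell attachment; activity normalized between buffer-only basal and Salinomycin (10uM) inhibitor controls.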
LASV entry inh – Lassa virus entry inhibition. Lassa virus pseudotype entry inhibition, cell reporter. Potency, µM (series often up to 37.9 µM), most hits filed as inhibitors. 300,000 compounds, 1.2% hits; calls by dose curve; tested in HEK293 cells; note: nearly all actives have a fitted effect of over 50% in size
Vaccinia mCherry – vaccinia inhibition (mCherry reporter). Vaccinia virus mCherry reporter infection, fluorescence. Potency, µM (top dose mostly 36.5 µM), hits mostly inhibitors. 310,000 compounds, 0.63% hits. AID 720579; calls by dose curve; tested in A549 cells; note: nearly all actives have a fitted effect of over 35% in size
MARV entry inh – Marburg virus entry inhibition | Marburg virus pseudotyped entry inhibition, cell reporter | Potency, µM (doses to about 37.8 µM), hits mostly inhibitors | 300,000 compounds, 1.8% hits | AID 540276; calls by dose curve; tested in HEK293 cells
VACV Venus inh – vaccinia inhibition (Venus reporter); Potency, µM (series often up to 36.5 µM), most hits filed as inhibitors; Vaccinia virus Venus reporter expression, fluorescence; 330,000 compounds, 0.46% hits; calls by dose curve; tested in A549 cells; note: nearly all actives have a fitted effect of over 30% in size
HCV inh – inhibitors of hepatitis C virus infection. Huh7.5.1 HCVcc-Cre infection, luciferase reporter, 44 h. Potency, µM (highest dose often 41.8 µM), most hits filed as inhibitors. 340,000 compounds, 3.4% hits; active = well fitted inhibition curve with a large enough effect; inconclusive = small, poorly fitted or top-dose-only effect, or another doubt; inactive = no such curve, though single readings can be large or run the other way
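Seed cells (1,000/well) for 4 h; treat with compound and infect with HCVcc-Cre, moi about 0.5. Incubate 44 h, then detect luciferase activity.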
A number is an active result; n = inactive; u = inconclusive; x = no result given; ! = not active in a repeat; [ ] = another dose, or the depositor's remark.

SMILES	HCMV antiviral	LASV entry inh	Vaccinia mCherry	MARV entry inh	VACV Venus inh	HCV inh
COCC(C)n1c(C)cc(C(=O)COc2ccc(S(=O)(=O)N3CCOCC3)cc2Cl)c1C (stereo not drawn)	n	u	n	u	n	14µM
CC(=O)Nc1cccc(C(=O)/C=C/c2ccc(Br)cc2)c1	-71	u	22µM	15µM	11µM	u
O=C(CSC1c2ccccc2-c2ccccc21)N/N=C/c1ccccc1O	-96	12µM	x	8.2µM	x	u
COc1ccc(C2=CC(c3cccc(C)c3)n3nnnc3N2)cc1 (stereo not drawn)	n	n	n	x	n	x
Cc1ccccc1CNC(=O)c1ccc2sc([C@H]3C[C@H](O)[C@@H](CO)O3)nc2c1	n	x	n	x	n	x
CCOCCCNC(=O)C1CCCN(Cc2nc(-c3ccc(CC)cc3)oc2C)C1 (stereo not drawn)	n	n	u	u	n	x
O=C(COc1ccc(Cl)cc1Cl)N/N=C/c1ccc(OC2OC(CO)C(O)C(O)C2O)cc1 (stereo not drawn)	-79	x	x	x	x	n
Cn1c(/C=N/c2nc3ccccc3[nH]2)nc2ccccc21	-104	n	n	n	n	n
Cc1ccc(Nc2cc(C(=O)NCCCN3CCOCC3)c3ccccc3n2)cc1C	n	x	n[7.34 µM]	x	n[7.34 µM]	22.4µM
O=C(N/N=C1/C[C@@H](O)[C@@H](O)[C@@H]2[C@@H]3C(=O)N(c4cccc(Oc5ccccc5)c4)C(=O)[C@H]3CC[C@H]12)OCc1ccccc1	x	x	x	n	x	x
N#CSCC(=O)N1c2ccccc2CCc2ccccc21	-102	u	n	u	u	u
COc1cc(-c2nc(-c3ccccc3)c(-c3cccs3)[nH]2)cc(OC)c1O	n	n	x	n	x	10µM
CC1CCCN(CCCNC(=O)c2ccc(NC(=O)C3=CSCCO3)cc2)C1 (stereo not drawn)	n	x	x	x	x	n
CCN(CC)CC(=O)Nc1ccc(-c2nc3cc(NC(=O)CN(CC)CC)ccc3o2)cc1	n	n	x	0.71µM	n	n
COc1cc(CNCCN2CCOCC2)ccc1OCc1ccccc1Cl	n	u	n[1.46 µM]	u	n	u
CC(C)(C)c1cc(C(=O)Nc2ccc(F)cc2)n(Cc2ccc(F)cc2)n1	-92	x	x	x	x	11µM
O=C(C#Cc1ccccc1)c1ccccc1	-84	x	u	x	u	x
CC(=O)c1cccc(NC(c2ccc(F)cc2)c2nnc(-c3ccccc3)o2)c1 (stereo not drawn)	n	n	n	x	n	x
CCN(CC)S(=O)(=O)c1ccc(-c2nnc(SCC(=O)N3CCOCC3)o2)cc1	n	n	2.5µM	n	3.5µM	n
Cn1c(=O)[nH]c(=O)c2c1nc(SCCC(=O)O)n2Cc1cccc(Br)c1	n	n	n	n	n	n
Fc1ccc(NCc2nnc3n2CCCCC3)cc1Cl	n	n	n	x	n	x
CC(C)c1ccc(OCC(=O)Nc2c(C(=O)c3ccc(F)cc3)oc3ccccc23)cc1	n	n	n	n	n	x
Cn1c(Nc2ccccc2)nc2cnc(Nc3cccc(Cl)c3)cc21	n	x	x	x	x	x
O=c1cc(CSc2n[nH]c(-c3ccccc3)n2)[nH]c2ccccc12	u	n	n	x	n	x
CCCCOC(=O)c1ccc(NC(=O)c2ccc3c(c2)CCN3S(C)(=O)=O)cc1	n	n	n	u	n	x
SMILES	HCMV antiviral	LASV entry inh	Vaccinia mCherry	MARV entry inh	VACV Venus inh	HCV inh
Cn1c(=O)c2cc(C(=O)Nc3cccc(C#N)c3)sc2c2ccccc21	n	n	n	n	n	x
NC(CSC1(c2ccc(Cl)cc2)c2ccccc2-c2ccccc21)C(=O)O (stereo not drawn)	n	n	n	n	n	n
CC(=O)Nc1cccc(C(=O)/C=C/c2ccc(N(C)C)cc2)c1	n	n	u	n	n	n
CCC(=O)Nc1ccc2c(c1)Cc1cc([N+](=O)[O-])ccc1-2	-86	u	n	n	n	n
Cc1ccc(-c2cn3nc(C)c(C)nc3n2)cc1	n	u	n	0.282µM	n	n
CCCNC(=O)c1cn(CC)c2cc(N3CCN(C)CC3)c(F)cc2c1=O	n	n	x	u	n	n
Fc1ccc(-c2noc3nc(NCC4CCCO4)ccc23)cc1 (stereo not drawn)	n	x	x	x	x	x
O=C(COc1ccc(Br)cc1Cl)NC(=O)NC1CCCC1	n	x	x	x	x	n
COc1ccccc1NC(=O)Cn1nnc(C(=O)NCc2ccc3c(c2)OCO3)c1N	-69!	n	n[7.34 µM]	n	n[7.34 µM]	n
Cc1cc(Oc2ccc(C(C)(C)C)cc2)nc(N2CCOCC2)n1	n	5.01µM	x	n	n	n
O=C(/C=C/c1cc[n+](CC(=O)c2ccc3cccc4c3c2CC4)cc1)c1ccc2cccc3c2c1CC3	x	x	n	x	n	6.31µM
C/C(N)=C(/C#N)C(=O)COC(=O)c1cc(-c2ccc(Br)cc2)nc2ccccc12	n	u	u	u	u	10µM
Cc1cccc(C)c1NC(=O)CNC(=O)C12CC3CC(CC(O)(C3)C1)C2	-73	n	n	u	n	n
O=C(c1sc2ccccc2c1Cl)N1CCN(c2ncccn2)CC1	-62.5	n	x	n	x	n
Cc1cc2c(cc1C)N(C(=O)CCl)CCN2C(=O)CCl	n	u	n	u	n	4µM
COC(=O)CC(NC1CCN(c2nc(C)c3cc4c(cc3n2)CCC4)CC1)C(=O)OC (stereo not drawn)	x	x	n	x	n	x
CCOC(=O)CSc1nc2cc3c(cc2c(=O)n1CCCCCC(=O)NCc1ccc(OC)cc1)OCO3	n	n	n	x	n	x
